This is a sample that favours compounds with a hit; in the whole collection about 0.49% have one here.
Vif-APOBEC3F blk = inhibitors of Vif-A3F interaction; HeLa A3F-eYFP + Vif (tagged APOBEC3F with the HIV-1 protein that degrades it), YFP fluorescence increase; Potency, µM (series often up to 46.1 µM), for the others: at the highest dose activity, negative = active; 390,000 tested, 0.2% active; AID 602313; note: potency is the fitted concentration of half-maximal effect; % of control where 0% means no effect; nearly all actives have a fitted effect of over 65% in size
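HeLa cells stably expressing Vif plus C-terminally eYFP-tagged A3F were seeded, incubated overnight at 37 deg C, dosed with compound, incubated overnight again at 37 deg C. Yellow fluorescence (Ex 488/Em 500-530) reported blocked Vif-mediated A3F-eYFP degradation.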
IDH1 R132H inh = inhibitors of human mutant IDH1 R132H; IDH1-R132H enzyme, NADPH consumption, diaphorase/resazurin fluorescence; O75874; 390,000 tested, 0.093% active; AID 602179; Potency, µM (series often up to 76.6 µM), without a hit: at the highest dose activity change, negative = inhibition, usual class: inhibitors; note: potency is the fitted concentration of half-maximal effect; % is set by controls: 0 for no effect and ±100 for the full control effect; nearly all actives have a fitted effect of over 65% in size
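IDH1-R132H (0.5 ug/mL) preincubated 30 min with compound, then NADPH (0.016 mM) and alpha-KG (2 mM) added; 80 min at RT, pH 7.5. Remaining NADPH coupled via diaphorase/resazurin to fluorescence (540/590 nm); concentration-response curves normalized to no-enzyme control.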
PGK inhibitor = inhibitors of T. brucei phosphoglycerate kinase; PGK/GAPDH coupled, Kinase-Glo luminescence, 60 min; AID 602233; Potency, µM (top dose mostly 57.5 µM), for inactives: top-dose activity change, negative = inhibition, most hits filed as inhibitors; P07378; 380,000 tested, 0.043% active; note: potency is the fitted concentration of half-maximal effect; % is set by controls: 0 for no effect and ±100 for the full control effect; nearly all actives have a fitted effect of over 60% in size
Target sequence (P07378 whole entry, looked up): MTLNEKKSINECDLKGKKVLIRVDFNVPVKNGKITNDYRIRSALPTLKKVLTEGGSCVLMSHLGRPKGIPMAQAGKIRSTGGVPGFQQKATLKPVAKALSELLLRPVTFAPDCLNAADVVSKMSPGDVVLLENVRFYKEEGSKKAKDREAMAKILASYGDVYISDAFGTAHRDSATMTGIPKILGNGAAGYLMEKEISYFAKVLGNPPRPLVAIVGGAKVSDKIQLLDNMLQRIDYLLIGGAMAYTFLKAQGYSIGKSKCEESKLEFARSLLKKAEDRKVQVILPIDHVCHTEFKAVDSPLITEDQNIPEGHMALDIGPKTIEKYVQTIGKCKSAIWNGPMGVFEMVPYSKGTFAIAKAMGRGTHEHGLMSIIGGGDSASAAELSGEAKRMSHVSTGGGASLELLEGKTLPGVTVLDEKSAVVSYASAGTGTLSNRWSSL
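Luminescent ATP detection (Kinase-Glo Plus) follows a 60-minute room-temperature incubation, with wells lacking PGK as controls. Buffer: 100 mM TEA (pH 7.6), 5 mM MgCl2, 0.01% Tween-20. Coupling enzyme GAPDH (100 nM final) supplies unstable 1,3-BPG in-well.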
Vif-APOBEC3G blk = inhibitors of Vif-APOBEC3G interaction. Q9HC16. HeLa A3G-eYFP + Vif (tagged APOBEC3G with the HIV-1 protein that degrades it), YFP fluorescence, overnight. Potency, µM (series often up to 46.1 µM), for inactives: top-dose activity, negative = active, usual class: inhibitors. 410,000 tested, 0.076% active; note: potency is the fitted concentration of half-maximal effect; % is set by controls: 0 for no effect and ±100 for the full control effect; nearly all actives have a fitted effect of over 60% in size
Target sequence (Q9HC16 whole entry, looked up): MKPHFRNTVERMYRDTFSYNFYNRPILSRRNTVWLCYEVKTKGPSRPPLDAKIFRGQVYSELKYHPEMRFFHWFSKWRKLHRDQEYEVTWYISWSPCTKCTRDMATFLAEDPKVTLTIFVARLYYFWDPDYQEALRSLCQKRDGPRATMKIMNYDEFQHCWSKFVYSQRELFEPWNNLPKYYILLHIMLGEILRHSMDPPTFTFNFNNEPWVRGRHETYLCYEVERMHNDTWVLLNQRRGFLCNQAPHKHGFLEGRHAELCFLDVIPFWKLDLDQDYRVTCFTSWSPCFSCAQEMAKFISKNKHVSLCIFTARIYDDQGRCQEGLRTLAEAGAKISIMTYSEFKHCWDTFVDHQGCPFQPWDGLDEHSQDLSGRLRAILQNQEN
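Read-out is eYFP fluorescence (Ex 488/Em 500-530) from Vif-expressing HeLa A3G-eYFP cells; more signal means A3G escaped Vif-mediated degradation. Cells plated overnight, compound pinned in, incubated overnight at 37 deg C.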
Pin1 inh = blocks the human prolyl isomerase Pin1; Potency, µM (highest dose often 115 µM), for the others: at the top dose activity, negative = inhibition, actives largely listed as inhibitors; Q13526; 390,000 tested, 0.009% active; Pin1 FP peptide displacement, HiFluor488, 10 min; AID 504891; active = well fitted inhibition curve with a large enough effect in the polarisation, with a control signal flat, not every such curve was filed as active; inconclusive = small, poorly fitted or top-dose-only effect, or effect the other way, or a change in a side signal; inactive = no such curve, though single readings can be large or run the other way; the % refers to the polarisation; note: potency is the fitted concentration of half-maximal effect; % is set by controls: 0 for no effect and ±100 for the full control effect
LDHA block = inhibitors of human lactate dehydrogenase A; P00338; purified LDHA, NADH/diaphorase-resazurin fluorescence; stronger effect = lower value; activity change, % (values are at about 110 or 230 µM); 480,000 tested, 0.15% active; AID 1347041; in the data active = activity change below about -30%; inconclusive = mostly about -25% to -30%;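 note: plate controls were DMSO wells for no effect and wells without enzyme for full effect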
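Resorufin fluorescence (ex540/em590), read at 0 and 20 min after diaphorase/resazurin addition, reports the NADH left after a 5 min room-temperature reaction of 2 nM human LDH5 with 0.06 mM NADH and 0.2 mM pyruvate.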
The depositor's hits bear a star; i = inactive; ? = inconclusive; . = no result shown; ! = repeats disagree; [ ] = another dose, or the depositor's remark. Unless noted, calls come from the whole dose curve; as a rule, active = well fitted curve in the direction sought with a large enough effect; inconclusive = small, poorly fitted or top-dose-only effect, or another doubt; inactive = no such curve, though single readings can be large; an effect the other way counts as inactive or inconclusive.

SMILES | Vif-APOBEC3F blk | IDH1 R132H inh | PGK inhibitor | Vif-APOBEC3G blk | Pin1 inh | LDHA block
CCOCCn1c(=O)c2c(nc(-n3nc(C)c(C)c3C)n2CC)n(C)c1=O | . | . | . | . | . | 0.3
C#CCN1CCC(C(=O)NC(c2ccccc2)C(F)(F)F)CC1 (configuration not stated) | . | . | . | . | . | 0.2
N#Cc1ccc(/C=C2\CCOc3cc(Br)ccc3C2=O)cc1 | . | . | . | . | . | -4.2
CC(C(=O)NCc1cccs1)N1CCC(O)CC1 (configuration not stated) | . | . | . | . | . | -1.5
O=C(N/N=C/c1cc(Br)c(Br)o1)c1cc2ccccc2o1 | ? | -4.7% | 1.5% | -9.1% | ? | -43.6*
S=c1[nH]nc(-c2ccc(Br)cc2)n1-c1ccc(Br)cc1 | -4.3% | -4.7% | 9.4% | -4.8% | 0.3% | -8.3
C/C(=N\Nc1nc(C)cc(-c2ccccc2)n1)c1ccc(F)cc1 | 20µM* | -0.8% | -0.4% | 1.2% | -0.7% | -2.0
O=C1CCSC2(C(=O)N(Cc3ccccc3)c3ccccc32)N1c1ccccc1 (configuration not stated) | -4.0% | ? | i | -7.3% | ? | -1.1
O=C(N/N=C/c1ccncc1)c1cc2ccccc2o1 | -1.8% | 8.2% | i | -2.9% | -11.3% | -5.1
O=C(c1coc(=O)c(Br)c1)N1CCC(C(O)(c2ccccc2)c2ccccc2)CC1 | -11.7% | 1.4% | 3.0% | -3.0% | -2.6% | -5.8
COc1ccccc1N1CCN(CC(=O)N2CCCC2)CC1 | -3.0% | -2.1% | -2.4% | 0.3% | 3.4% | -37.2*
CCOc1ccccc1C1CC(c2cccs2)=NN1S(C)(=O)=O (configuration not stated) | 31.6µM* | 8.0% | i | -27.3% | 18.9% | -2.8
Cc1cc(C(=O)OCC(=O)Nc2ccccc2Oc2ccccc2)c2ccccc2n1 | . | . | . | . | . | 3.7
O=C1C(O)=C(c2ccccc2)C(c2ccccc2F)N1c1ccc(F)cc1 (configuration not stated) | . | . | . | . | . | -40.8*
C=CC(=O)N1C/C(=C/c2ccc(F)cc2)C(=O)/C(=C\c2ccc(F)cc2)C1 | ? | -9.8% | 10µM* | ? | ? | -6.0
Cc1ccc(Nc2nc3ccccc3c(=O)s2)cc1C | 1.5% | -4.3% | 0.4% | 2.1% | 8.1% | 0.1
COC(=O)CCN(C)Cc1sccc1C | . | . | . | . | . | -0.6
c1ccc(-c2ccccc2OCCOCCN2CCOCC2)cc1 | 0.4% | 5.9% | 1.2% | -1.8% | -11.8% | -45.0*
COc1ccc(NC(=O)CCn2c(=O)c3cccn3c3ccccc32)cc1 | 0.9% | -6.8% | -6.7% | 2.1% | -10.1% | -12.2
Cc1cc(O)c2c(CN3CCN(Cc4ccccc4)CC3)cc(=O)oc2c1 | -2.4% | 1.0% | -7.8% | -0.7% | -0.3% | -31.3*!
CCc1noc(C)c1C(=O)Nc1sc2c(c1C#N)CCC(CC)C2 (configuration not stated) | . | . | . | . | . | 3.7
Cc1ccc(CNC(=O)c2ccc(CSCc3ccc(C)cc3)o2)cc1 | -2.6% | -14.6% | -5.0% | 0.4% | -2.4% | 18.2
CCCNc1c(NC(=O)Nc2ccccc2OCC)c(=O)oc2ccccc12 | . | . | . | . | . | -30.0*
OCCCn1c(C2CCCN2c2nc(-c3ccc(Cl)cc3)cs2)nc2cc(Cl)c(Cl)cc21 (configuration not stated) | 22.4µM* | 3.2% | i | -2.1% | 20.8% | -0.6
CC1CCc2c(sc(NC(=O)c3ccco3)c2C(=O)O)C1 (configuration not stated) | -26.8% | 28.6% | i | -10.9% | -17.0% | -40.6*
SMILES | Vif-APOBEC3F blk | IDH1 R132H inh | PGK inhibitor | Vif-APOBEC3G blk | Pin1 inh | LDHA block
CCOC(=O)N1CC=C2C(C#N)=C(N)C(C#N)(C#N)[C@H](c3ccc(OCC)c(OCC)c3)[C@H]2C1 | -5.2% | -9.2% | 21.5% | 1.2% | ? | -1.2
Cc1cccc(NC(=O)c2csc3c2CCCC3)c1C | . | . | . | . | . | 8.9
COCCCNC(=S)N/N=C/c1ccc(OC)cc1 | 22.4µM* | 10.6% | i | 2.6% | 8.8% | -3.3
Cc1ccc(-c2cnc3c(Nc4cccc(OC(F)(F)C(F)F)c4)nccn23)cc1 | . | . | . | 0.9% | . | -38.6*
COC(=O)C1=C(C)NC(=O)CC1C(=O)Nc1ccc(Cl)cc1 (configuration not stated) | . | . | . | . | . | -65.0*
Cc1ccc(Cn2ccnc2SCC(=O)NCc2ccc3c(c2)OCO3)cc1 | . | . | . | . | . | 6.9
O=C(NCc1ccccc1Cl)c1cccc2c1C(=O)c1ccc(-c3ccc(OC(F)(F)F)cc3)cc1S2(=O)=O | 12.6µM* | -0.1% | -2.3% | -8.9% | 8.5% | -12.7
CCN1CCN(C(c2cccnc2)c2c(NC(=O)c3ccco3)sc(C)c2C)CC1 (configuration not stated) | 7.8% | -2.7% | -5.1% | 0.4% | 0.4% | -5.6
O=C(NC1CCCC1)C(c1ccc(F)cc1)N(C(=O)c1csnn1)c1ccccc1 (configuration not stated) | 0.1% | -5.0% | -5.5% | 3.1% | -2.9% | -1.8
S=c1[nH]cnc2sc(-c3ccccc3)cc12 | 5.62µM* | -1.1% | -2.4% | -4.5% | 13.2% | -4.6
O=C1CCCC[C@@H](O)[C@H](O)C[C@H](c2ccccc2)O1 | . | . | . | . | . | 2.9
O[C@@H]1CN(Cc2cccs2)[C@@H](c2ccc(Cl)cc2)C[C@H]1n1cc(-c2ccc(F)cc2)nn1 | -12.7% | -15.3% | i | -12.3% | . | -30.0*
N=C1/C(=C\c2ccc(OC(=O)c3ccco3)cc2)C(=O)N=C2SC=NN12 | -11.3% | -1.4% | -6.3% | -1.5% | 23.8% | -1.5
CCN1CCN(c2oc(-c3ccccc3F)nc2C#N)CC1 | . | . | . | . | . | -30.8*
O=C(O)c1cccc2cccc(-c3c4ccc(=O)c(O)c-4oc4c(O)c(O)ccc34)c12 | 4.8% | -7.4% | 2.51µM* | -0.4% | . | 9.3
O=C(CBr)c1ccc(Oc2ccc(C(=O)C[n+]3ccccc3Cl)cc2)cc1 | . | . | . | 0.7% | . | -72.0*
CCOc1ccc(-n2cc(-c3ccccc3)c3c(NC4CCCCC4)ncnc32)cc1 | -6.6% | 4.5% | 9.4% | 4.0% | 1.2% | -6.6
CCN1/C(=C/c2ccc3ccccc3[n+]2CC)C=Cc2ccccc21 | 12.6µM* | 8.0% | ? | ? | 63.1% | ?
CC(C)c1cnc2c(c1SCC(=O)Nc1cccc(F)c1)c(=O)n(C)c(=O)n2C | -2.6% | -5.7% | -8.0% | 0.3% | -9.9% | -10.3
O=C(O)C(O)c1ccco1 (configuration not stated) | -3.8% | 6.3% | 14.1µM* | -1.4% | ? | -1.6
O=S(=O)(O)c1ccc(O)c2cc(Nc3ccccc3)ccc12 | 2.1% | 7.1% | 5.01µM* | -2.3% | 8.49µM* | 23.2
COc1ccc(N2CCN(Cc3nc4scc(-c5ccccc5)c4c(=O)[nH]3)CC2)cc1 | -22.1% | -13.1% | 4.3% | -0.9% | 11.9% | 8.3
CCN(CC)S(=O)(=O)c1ccc2c(c1)N(CC(=O)Nc1cccc(C)c1C)C(=O)C1CCCN21 (configuration not stated) | -0.4% | 13.8% | -1.8% | -3.3% | ? | 3.4
